Some test systems named below: DU-145 prostate; K-562 leukemia; MALME-3M melanoma; MDA-MB-231 breast; RXF 393 renal; SF-268 CNS; SF-295 CNS; SF-539 CNS; UACC-257 melanoma; M14 melanoma; HCT-15 colon; HT29 colon; SNB-75 CNS; SNB-19 CNS; U251 CNS; PC-3 prostate; SK-MEL-5 melanoma; UACC-62 melanoma; LOX IMVI melanoma; SK-MEL-28 melanoma.
Holding throughout (experiment): NCI-60 one-dose screen, 48 h (100 = growth as untreated, 0 = no growth, -100 = all killed)
Conditions in all cases: 10 µM unless noted

This is part of a sample that, as a whole, favours compounds with a hit. Of some 83,000 tested, about 20% had one in any assay.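 Interpretation: 100, growth as untreated; towards 0, rising growth inhibition; 0, no net growth; 0 to -100, cell death. Compounds scoring below 10 were considered active.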 Unmarked numbers belong to inactive results. Active and inactive are the calls of the source.

Consider `C#C[C@]1(O)CC[C@H]2[C@@H]3CC=C4c5nc(Nc6ncccn6)sc5CC[C@]4(C)[C@H]3CC[C@@]21C`, for which the growth is 61.1% with DU-145 prostate; 33.8% in the test with K-562 leukemia; 47.6% with MALME-3M melanoma; 34.2% in the test on MDA-MB-231 breast; -59.1% (active) with RXF 393 renal; 29.5% in the test with SF-268 CNS. For the same molecule, the growth in the test on SF-295 CNS was -66.2% (active); in the test with SF-539 CNS, -50.1% (active); in the test on UACC-257 melanoma, -16% (active); with M14 melanoma it was 43.8%; in the test on HCT-15 colon it was 33.1%; in the test on HT29 colon, 55.4%. Moreover, the growth is -7.12% (active) with SNB-75 CNS; 64.8% in the test on SNB-19 CNS; 21.9% in the test on U251 CNS; 32.1% in the test with PC-3 prostate; 68.1% with SK-MEL-5 melanoma; 1.81% (active) in the test on UACC-62 melanoma. The growth is 26.9% with LOX IMVI melanoma and -41.4% (active) in the test with SK-MEL-28 melanoma.
`C=C(C)[C@@H]1CC[C@]2(C)[C@H](CC[C@@H]3[C@@H]([C@@](C)(O)CCC=C(C)C)CC[C@]32C)[C@@]1(C)CCC(=O)O`: the growth was 7.93% [100 µM] (active) in the test on DU-145 prostate; 11.6% [100 µM] with K-562 leukemia; -39.6% [100 µM] (active) with MALME-3M melanoma; -39.5% [100 µM] (active) with MDA-MB-231 breast; -69.2% [100 µM] (active) in the test with RXF 393 renal; -17.9% [100 µM] (active) with SF-268 CNS. Also, the growth in the test on SF-295 CNS is -59.9% [100 µM] (active); in the test on SF-539 CNS, -85.7% [100 µM] (active); in the test with UACC-257 melanoma, 28.9% [100 µM]; with M14 melanoma it was 2.42% [100 µM] (active); in the test on HCT-15 colon, -15.9% [100 µM] (active); with HT29 colon, 2.65% [100 µM] (active). Further, the growth in the test on SNB-75 CNS was -37.5% [100 µM] (active); with SNB-19 CNS it was -32.8% [100 µM] (active); in the test with U251 CNS, -16.7% [100 µM] (active); with PC-3 prostate, 5.99% [100 µM] (active); with SK-MEL-5 melanoma, -88.2% [100 µM] (active); with UACC-62 melanoma it was -75.3% [100 µM] (active). In addition, the growth with LOX IMVI melanoma is -100% [100 µM] (active); with SK-MEL-28 melanoma, -83% [100 µM] (active).
In the case of `O=C(CCN1CCCCC1)c1ccc(Cl)cc1`, the growth in the test with DU-145 prostate is 106%; in the test with K-562 leukemia it was 118%; in the test with MALME-3M melanoma, 105%; in the test with MDA-MB-231 breast it was 104%; in the test on RXF 393 renal, 113%; in the test on SF-268 CNS, 104%. Also, the growth was 94.2% with SF-295 CNS; 99.9% with SF-539 CNS; 108% in the test on UACC-257 melanoma; 107% in the test on M14 melanoma; 98.5% in the test on HCT-15 colon; 104% in the test on HT29 colon. Besides, the growth in the test with SNB-75 CNS was 89.1%; with SNB-19 CNS it was 103%; in the test with U251 CNS, 107%; with PC-3 prostate it was 91.6%; with SK-MEL-5 melanoma, 97.6%; in the test with UACC-62 melanoma, 103%. Also, the growth is 91.3% in the test on LOX IMVI melanoma and 108% in the test with SK-MEL-28 melanoma.
`C=C(C)[C@@H]1CC[C@]2(C)[C@H](C(=O)C=C3[C@@H]4C[C@](C)(C(=O)N5CCN(C)CC5)CC[C@]4(C)CC[C@]32C)[C@@]1(C)CCC#N`: the growth is -51.6% [100 µM] (active) in the test with DU-145 prostate; -4.62% [100 µM] (active) with K-562 leukemia; -86.5% [100 µM] (active) with MALME-3M melanoma; -92.4% [100 µM] (active) in the test on MDA-MB-231 breast; -86.4% [100 µM] (active) with RXF 393 renal; -76.2% [100 µM] (active) with SF-268 CNS. The growth with SF-295 CNS was -88% [100 µM] (active); with SF-539 CNS it was -92% [100 µM] (active); in the test with UACC-257 melanoma, -77.1% [100 µM] (active); in the test on M14 melanoma, -62.6% [100 µM] (active); in the test on HCT-15 colon, -88.2% [100 µM] (active); in the test with HT29 colon, -53.2% [100 µM] (active). For the same molecule, the growth in the test with SNB-75 CNS was -92.2% [100 µM] (active); in the test on SNB-19 CNS it was -95.8% [100 µM] (active); in the test with U251 CNS, -76.7% [100 µM] (active); with PC-3 prostate it was -65.9% [100 µM] (active); with SK-MEL-5 melanoma, -94.6% [100 µM] (active); in the test on UACC-62 melanoma it was -88.9% [100 µM] (active). The growth was -93.6% [100 µM] (active) with LOX IMVI melanoma and -90.1% [100 µM] (active) with SK-MEL-28 melanoma.
Take `COc1ccc(CC(C#N)c2ccc(Cl)cc2)cc1` (stereo not given): the growth in the test on DU-145 prostate was 77.3%; in the test with K-562 leukemia it was 41.6%; in the test with MALME-3M melanoma, 89.3%; with MDA-MB-231 breast, 79.7%; in the test with RXF 393 renal, 92.1%; in the test on SF-268 CNS, 78%. For the same molecule, the growth in the test with SF-295 CNS was 78.9%; with SF-539 CNS it was 85.1%; in the test with UACC-257 melanoma, 91.7%; in the test on M14 melanoma it was 73.3%; in the test on HCT-15 colon, 60.6%; in the test on HT29 colon it was 55.3%. Besides, the growth in the test on SNB-75 CNS was 75.9%; with SNB-19 CNS, 82.1%; with U251 CNS, 77.6%; with PC-3 prostate, 85.9%; with SK-MEL-5 melanoma, 76.8%; with UACC-62 melanoma, 69.6%. The figures for the growth in the test on LOX IMVI melanoma and in the test on SK-MEL-28 melanoma were 79.3% and 91.5%, respectively.
Take `NC(=O)CC1C=CCC1` (stereo not given): the growth in the test on DU-145 prostate is 102%; with K-562 leukemia it was 96%; in the test with MALME-3M melanoma it was 97.8%; in the test with MDA-MB-231 breast it was 102%; with RXF 393 renal, 111%; with SF-268 CNS, 102%. Besides, the growth with SF-295 CNS was 98.3%; in the test with SF-539 CNS, 93.3%; in the test with UACC-257 melanoma, 90.4%; with M14 melanoma, 102%; in the test with HCT-15 colon, 99.5%; with HT29 colon, 96.3%. Also, the growth in the test with SNB-75 CNS is 84.3%; in the test on SNB-19 CNS, 104%; with U251 CNS, 85.5%; in the test with PC-3 prostate it was 98.7%; with SK-MEL-5 melanoma it was 99.5%; in the test on UACC-62 melanoma, 101%. Further, the growth in the test with LOX IMVI melanoma is 103%; with SK-MEL-28 melanoma it was 109%.
For the molecule `CC(C)OC(=O)Nc1cc(F)ccc1F`, the growth in the test on DU-145 prostate is 110%; with K-562 leukemia, 97.4%; with MALME-3M melanoma it was 92.7%; in the test on MDA-MB-231 breast, 97%; in the test on RXF 393 renal, 106%; in the test on SF-268 CNS it was 103%. Moreover, the growth was 97.5% with SF-295 CNS; 92.1% in the test with SF-539 CNS; 96.9% in the test on UACC-257 melanoma; 96.6% in the test with M14 melanoma; 105% in the test on HCT-15 colon; 98.3% with HT29 colon. Besides, the growth in the test on SNB-75 CNS was 95.3%; in the test on SNB-19 CNS it was 96.2%; in the test with U251 CNS it was 100%; with PC-3 prostate, 99.7%; in the test on SK-MEL-5 melanoma, 101%; in the test on UACC-62 melanoma, 94.1%. Also, the results for the growth with LOX IMVI melanoma and in the test on SK-MEL-28 melanoma were 106% and 102%, respectively.
Turning to `O=S(=O)(c1ccc(N/N=C\c2ccccc2Cl)cc1)c1ccc(N/N=C/c2ccccc2Cl)cc1`, the growth with DU-145 prostate is 92.1%; with K-562 leukemia it was 86.1%; in the test on MALME-3M melanoma, 94.6%; with MDA-MB-231 breast, 81.6%; with RXF 393 renal, 106%; in the test on SF-268 CNS, 67.8%. Further, the growth in the test on SF-295 CNS is 89.6%; in the test with SF-539 CNS, 89.7%; in the test on UACC-257 melanoma it was 92.1%; with M14 melanoma, 84.7%; in the test with HCT-15 colon, 73.7%; in the test on HT29 colon, 79.2%. The growth in the test with SNB-75 CNS was 61.5%; with SNB-19 CNS, 90.4%; with U251 CNS, 90.1%; in the test with PC-3 prostate, 54.7%; in the test with SK-MEL-5 melanoma, 97.1%; with UACC-62 melanoma it was 73.2%. The results for the growth in the test with LOX IMVI melanoma and in the test with SK-MEL-28 melanoma were 95.1% and 94.2%, respectively.

The values are drawn from PubChem BioAssay (NCI).
